Activity calls are given as the source filed them. Rule for the calls: active = hit-call score of the fitted dose curve at least 0.9, where 1 is the maximum; inconclusive = response in the unintended direction; inactive = score below 0.9.
experiment: Tanguay_ZF_120hpf_ActivityScore_legacy: (Legacy) Oregon State University Tanguay Lab 120 Hour Post-fertilization zebrafish Assay Score for Activity (AID 2283742);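 for AC50: dechorionated Tropical 5D wild-type zebrafish embryos held singly per well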
Procedure, shortened: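 Binary scoring of mortality and morphology by brightfield at 24 and 120 hpf, summarised into one activity score from 18 components relative to DMSO. Wild-type Tropical 5D zebrafish, chorion removed at 4 hpf, static exposure 6–120 hpf, 28 °C.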

Row | Compound | outcome | AC50
1 | CC(C)(C)OOC(=O)c1ccccc1 | inactive | 
2 | Clc1ccccc1Cl | inactive | 
3 | Clc1ccc(C(c2ccc(Cl)cc2)C(Cl)(Cl)Cl)cc1 | inactive | 
4 | CCN(CC)N=O | inactive | 
5 | COc1cc(C=O)cc2c1[C@H](COC(N)=O)[C@]1(OC(C)=O)ON2C[C@H]2[C@@H]1N2C(C)=O |  | 23.4 µM (active)
6 | c1ccc2c(c1)-c1cccc3cccc-2c13 | inactive | 
7 | CC(C)(O)c1cnn2c(-c3ccc(F)c(-c4c(F)cccc4C#N)c3)cnc2n1 | inactive | 
8 | [O-][Cl+]O | inactive | 
9 | O=Cc1ccco1 | inactive | 
10 | O=C(N[C@H](c1ccccc1)[C@@H]1CN2CCC1CC2)c1c(Cl)ccc(C(F)(F)F)c1Cl |  | 28.3 µM (active)
11 | CC(C)(OOC(C)(C)c1ccccc1)c1ccccc1 | inactive | 
12 | Nc1ccc([N+](=O)[O-])cc1 | inactive | 
13 | CCOc1cccc(C2(N3CCN(c4ccccc4)CC3)CCC(C)CC2)c1 (stereo not drawn) | inactive | 
14 | O=C(O)C1C2CCC(O2)C1C(=O)O (stereo not drawn) | inactive | 
15 | CCCCCCCCn1sccc1=O |  | 3.42 µM (active)
16 | O=C(Nc1ccccc1)c1ccccc1I |  | 11.6 µM (active)
17 | O=P(OCCCl)(OCCCl)OCCCl | inactive | 
18 | CNC(=O)Oc1cccc2c1OC(C)(C)C2 | inactive | 
19 | CC(C)(C)OOC(C)(C)CCC(C)(C)OOC(C)(C)C | inactive | 
20 | CC(O)CCO (stereo not drawn) | inactive | 
21 | ClC1=C(Cl)[C@]2(Cl)[C@H]3[C@H]([C@@H]4C=C[C@H]3C4)[C@@]1(Cl)C2(Cl)Cl | inactive | 
22 | CCCCCCCCOC(=O)c1ccc(C(=O)OCCCCCCCC)c(C(=O)OCCCCCCCC)c1 | inactive | 
23 | OCCOCCO | inactive | 
24 | OCCCl | inactive | 
25 | O=[N+]([O-])c1ccc(Oc2ccc(Cl)cc2Cl)cc1 | inactive | 
26 | O=C(Oc1ccc(Br)cc1)N1CCN2CCC1CC2 | inactive | 
27 | c1ccc(N=Nc2ccccc2)cc1 | inactive | 
28 | O=C1CCCO1 | inactive | 

From PubChem BioAssay (EPA / NIEHS)
